# High-throughput results deposited in PubChem BioAssay by National Center for Advancing Translational Sciences (NCATS).
# HCV inhibitor – blocks hepatitis C virus | Potency, µM (series often up to 41.8 µM), for the others: top-dose activity change, negative = inhibition, most hits filed as inhibitors | Huh7.5.1 HCVcc-Cre infection, luciferase reporter, 44 h | AID 651820 | 3.4% of 340,000 active; note: potency is the fitted concentration of half-maximal effect
#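 Reporter virus HCVcc-Cre (~0.5 moi) infects cells exposed to compound; seeding density 1,000 cells/well with 4 h settling beforehand. Luminescence, 15 sec read, taken 44 h post-infection following a 15 min RT substrate incubation.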
# HCMV inh – inhibitors of human cytomegalovirus; activity change, negative = inhibition, % at 57.5 µM; HFF cells, HCMV-luciferase reporter, 72 h; hits give low values; AID 1259415; 4.5% of 410,000 active; in the data active = activity change below about -60%; inconclusive = no clear call, values can overlap the other calls; inactive = above about -39%
#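 Screen run at 2 compound doses on HFFs infected with reporter HCMV, MOI 1 PFU/cell. Luciferase activity from cell lysates at 72 h post infection gave inhibition relative to buffer-only and Salinomycin wells.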
# Pf growth 48h – P. falciparum growth inhibition at 48 hours (one generation). P. falciparum luciferase growth in erythrocytes, 48 h. Potency, µM (top dose mostly 28.7 µM), inactives show at the top dose activity change, negative = inhibition, actives largely listed as inhibitors. 5.9% of 310,000 active; note: potency is the fitted concentration of half-maximal effect
#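 Luciferase-expressing P. falciparum in infected erythrocytes (2% hematocrit, 0.1% parasitemia final) in RPMI 1640/0.5% Albumax were exposed to compound for 48 hours at 37 C, 5% CO2; growth read as luminescence.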
# Pf growth 96h – inhibits malaria parasite growth, 96 h. P. falciparum luciferase reporter growth, 96 h. Potency, µM (highest dose often 28.7 µM), without a hit: at the top dose activity change, negative = inhibition, most hits filed as inhibitors. 6.9% of 320,000 active. AID 504834; note: potency is the fitted concentration of half-maximal effect
#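 Compounds incubated with erythrocytes infected by luciferase-expressing P. falciparum (2% hematocrit, 0.05% parasitemia final) for 96 hours, 37 C in 5% CO2. Growth inhibition scored as decreased luciferase luminescence.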
# Numbers without * were called inactive; ? = inconclusive; nt = no result shown; ! = not confirmed by another sample; [ ] = another dose, or the depositor's remark. Only some compounds are listed: those with a hit (about 13% of all), similar ones and a draw of the others. Unless noted, calls come from the whole dose curve; as a rule, active = well fitted inhibition curve with a large enough effect; inconclusive = small, poorly fitted or top-dose-only effect, or another doubt; inactive = no such curve, though single readings can be large or run the other way. % is set by controls: 0 for no effect and ±100 for the full control effect.
SMILES,HCV inhibitor,HCMV inh,Pf growth 48h,Pf growth 96h
COc1ccc(S(=O)(=O)NCC(=O)N(CC(=O)NCc2ccco2)C2CCCC2)cc1,5%,11,1%,-2%
Cc1nc(=O)c(-c2ccccc2)c(C)n1-c1ccc(C(=O)O)cc1,21%,-16,-23%,1.7µM*
CCN(c1ccccc1)S(=O)(=O)c1cc(C(=O)Nc2ccc(Br)cc2)ccc1F,2.8µM*!,-89*,?,?
Cc1ccc(NC(=O)CN2C(=O)COc3ccc(S(=O)(=O)N4CCCCCC4)cc32)cc1Cl,nt,-84*,nt,nt
Cc1ccc(-c2nnc(SCC(=O)NC(C)(C)C)nc2-c2ccc(C)cc2)cc1,nt,-1,nt,nt
COc1ccc(NS(=O)(=O)c2ccc(-c3cnc(C4CC4)o3)cc2)cc1Cl,nt,-33,nt,nt
CC(C)CC(COCc1cccc(Cl)c1)N1CCN(C(=O)c2ccc(C(F)(F)F)cc2)CCC1=O (configuration not stated),5%,32,13µM*,7.4µM*
Cn1c(CN2CCN(c3cccc(Cl)c3)CC2)nc2ccccc21,-6%,101,13µM*,?
C#CCOCCOCCOCCNc1nc(N2CCN(C(=O)Cn3cc(CCCCN)nn3)CC2)nc(N2CCN(C(=O)[C@H](C)n3cc(CCC(=O)O)nn3)CC2)n1,32%,-22,nt,nt
CCOC(=O)C1CCCN(S(=O)(=O)c2ccccc2)C1 (configuration not stated),9%,55,-5%,6%
Cc1csc2nc(-c3cccc(NC(=O)C(C)C)c3)cn12,nt,1,nt,nt
O=C(CC(=O)c1ccccc1O)c1ccc(F)cc1,32µM*,23,nt,?
Cc1cc(O)cc2c1O[C@](C)(CCC[C@H](C)CCC[C@H](C)CCCC(C)C)CC2,nt,nt,-16%,-19%
N#CC1=C(N)Oc2cc(N)ccc2C1c1cccc(F)c1 (configuration not stated),?,-21,6%,131%
CN(Cc1ccccc1)Cc1cc(=O)oc2ccc3ccccc3c12,nt,4,nt,nt
O=C(CCCOc1ccc(Cl)cc1Cl)N/N=C/c1ccccc1O,?,-104*,?,?
C=C(C)C(=O)Oc1ccc(N=Nc2ccc(C)cc2)ccc1=O,11µM*,0,nt,nt
Cc1ccc(S(=O)(=O)N2CCN(C(=O)c3ccc(Br)o3)CC2)c(C)c1,-6%,?,6.6µM*,?
O=C(O)c1ccc(N/N=C2/CCSc3ccc(F)cc32)cc1,18%,0,10%,57%
CCn1c(=O)c(C(=O)NCCCO)c(O)c2ccccc21,?,-15,-20%,15%
COc1ccc(S(=O)(=O)N(CCCN2CCCC2=O)Cc2cc3c(C)cc(C)cc3[nH]c2=O)cc1,?,?,9.3µM*,-18%
O=C(Cn1nc(C(F)(F)F)c2c1CCCC2)Nc1ccc(Br)cc1,nt,-20,nt,nt
O=C(Nc1ccc(Cl)cc1)OCCn1nnnc1C(c1ccccc1Cl)N1CCOCC1 (configuration not stated),?,-17,15µM*,?
COC(=O)c1cc(C)nc2c1C(=O)C(=O)C=C2N1CCOCC1,2.5µM*,-93*,13µM*,-2%
O=C(c1ccc([N+](=O)[O-])o1)N1CCN(c2nc3c(Cl)cccc3s2)CC1,?,?,1.3µM*,1µM*
SMILES,HCV inhibitor,HCMV inh,Pf growth 48h,Pf growth 96h
O=C(NC1CCCCC1)c1nccnc1-c1ccc(C(F)(F)F)cc1,nt,33,nt,nt
O=C(C1CCC(CNS(=O)(=O)c2cccc3cccnc23)CC1)N1CCc2ccccc21 (configuration not stated),?,-61*,nt,?
CC(=O)c1ccc(S(=O)(=O)N(C)CCCC(=O)N(C)Cc2c(F)cccc2Cl)cc1,1%,?,?,12µM*
CCOC(=O)CN1C(=O)C(Sc2n[nH]c(-c3ccc(C)cc3)n2)CCc2ccccc21 (configuration not stated),?,?,?,12µM*
O=C(Nc1cccc(S(=O)(=O)C(F)F)c1)c1ccc(Cl)c(S(=O)(=O)N2CCOCC2)c1,13µM*,?,9.3µM*,nt
C#CCOCCOCCOCCNc1nc(N2CCN(C(=O)CCCCCCCCCCNC(=O)Cn3cc(CCCCCN)nn3)CC2)nc(N2CCN(C(=O)CCCCCCCCCCNC(=O)Cn3cc(C[C@@H](C)O)nn3)CC2)n1,?,nt,0.33µM*,0.29µM*
CCOC(=O)c1cccc(NC(=O)c2ccc(NC(=O)c3ccco3)cc2)c1,?,-64*,?,-2%
CS(=O)(=O)c1ccc(-c2csc(N3CCC(C(N)=O)CC3)n2)cc1,nt,nt,5%,0%
COc1ccc(CNc2ccncc2)c(OC)c1OC,4%,-9,nt,nt
Cc1ccc(NC(=O)c2cc(N3C(=O)C4CC=CCC4C3=O)ccc2N2CCOCC2)cc1Cl (configuration not stated),-9%,nt,18%,10%
O=C(Nc1ccc(Cl)cc1)c1ccco1,-10%,25,131%,5.2µM*
O=CC1=C(N2CCOCC2)/C(=C\c2ccccc2)CC1,-23%,-25,22%,41%
CCCCC(=O)N(C)c1c(CC)nc2c(OCC3CCCCC3)cccn12,nt,-64*,nt,nt
CCOC(=O)COc1cccc2c(=O)n(CC(=O)NCc3ccccc3)ccc12,-5%,-70*,20%,45%
COc1cccc(NC(=O)c2ccc(-c3nc(COc4ccccc4)c(C)o3)cc2)c1,nt,-66*,nt,nt
c1ccc2c(c1)Nc1ccccc1S2,-9%,nt,12µM*,4.8µM*
CCOC(=O)C1CCN(S(=O)(=O)c2ccc(N3CCCCS3(=O)=O)cc2)CC1,nt,-10,nt,nt
CCOC(=O)N1CCN(CC(=O)Nc2ccc(Oc3ccccc3)cc2)CC1,-17%,-29,7.4µM*,nt
COc1ccc(C(C)=O)cc1CC1(C)C(=O)Nc2ccc(OC(F)(F)F)cc21 (configuration not stated),nt,-2,nt,nt
O=C(Nc1ccccc1Oc1ccccc1)c1cnccn1,-10%,24,?,1%
CS(=O)(=O)c1ncc(N(Cc2ccco2)Cc2cccs2)c(C(=O)Nc2ccccc2F)n1,nt,19,nt,nt
